Measurements taken from PubChem BioAssay.
The source made the active and inactive calls. Unless noted, no rule for the calls is given here.

Assays:
[1] = system: Wnt5a (protein binding on small-molecule microarray); assay: Wnt5a binders on small-molecule microarray, primary screen, biophysical, 635/667 nm fluorescence (AID 1142); conditions: 635 nm fluorescence, higher = more signal;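 also: fluorescence read at 667 nm with signal to noise per printed feature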
[2] = cell viability in Huh7 cells, primary screen, cytotoxicity control for HCV replication inhibitor project, CellTiter-Glo luminescence, basal, 48 h (AID 1143); conditions: Huh7 HCV replicon, higher = more signal, called active from +8 up or from −8 down;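 also: Huh7 hepatoma cells carrying a hepatitis C replication reporter with no stimulus; test concentration not given here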
[3] = P. aeruginosa biofilm formation inhibitors, primary screen, PAO1 strain, BacTiter-Glo luminescence, LB-PBS (AID 1144); conditions: 12 h, higher = more signal
[4] = CREB reporter modulators without forskolin, primary screen, cell-based, PC12, CRE-LacZ reporter, unstimulated (AID 1145); conditions: no forskolin, luminescence, 4.5 h, higher = more signal, called active from +8 up or from −8 down
[5] = CREB reporter modulators under forskolin, primary screen, cell-based, PC12, CRE-LacZ reporter, forskolin-stimulated (AID 1146); conditions: luminescence, 4.5 h, higher = more signal, called active from +8 up or from −8 down;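 also: PC12 cells with 6xCRE LacZ reporter stimulated by forskolin 10 µM; beta-galactosidase reporter signal reflecting CREB driven transcription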
[6] = molecular target: Streptavidin (Streptomyces avidinii) (UniProt P22629); assay: streptavidin binders on small-molecule microarray, primary screen, artefact control for SMM compound annotation, biophysical, 635/667 nm fluorescence (AID 1147); conditions: streptavidin binding, higher = more signal;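 also: signal reflects streptavidin binding to arrayed compounds as a control protein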
[7] = small-molecule binders of probe aInhba, primary screen, biochemical, small-molecule microarray, 635/667 nm fluorescence (AID 1148); conditions: higher = more signal;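 also: score merges 667nm spot fluorescence with signal-to-noise for antibody binding to printed compounds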
Torsin-1A (Homo sapiens) [8] = molecular target: Torsin-1A (Homo sapiens) (UniProt O14656); assay: torsin A binders from cell lysate, primary screen, small-molecule microarray, wild-type, 635/667 nm (AID 1149); conditions: COS7 hTOR1A-WT lysate, 635 nm fluorescence, higher = more signal
Torsin-1A (Homo sapiens) [9] = molecular target: Torsin-1A (Homo sapiens) (UniProt O14656); assay: small-molecule binders of mutant TOR1A in lysate, primary screen, cell lysate, small-molecule microarray, COS7 lysate, 635/667 nm fluorescence (AID 1150); conditions: COS7 hTOR1A mutant lysate, 635 nm fluorescence, higher = more signal;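 also: score pools 667 nm emission and signal to noise measuring lysate protein binding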
[10] = system: Sonic hedgehog protein (Shh); assay: small-molecule binders of Shh protein, primary screen, biochemical, small-molecule microarray, 635/667 nm fluorescence (AID 1151); conditions: small-molecule microarray binding, 635 nm fluorescence; higher = more signal;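 also: Shh protein binding to compounds spotted on small-molecule microarray slides; score combines spot fluorescence intensity with signal-to-noise across triplicate slides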
[11] = E. coli DRC41 culture turbidity changes, primary screen, E. coli filamentation inducer project, strain DRC41, OD650, 48 h (AID 1152);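 also: E. coli MC1000 strain DRC41 lacking acrAB efflux pump and sulA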; conditions: E. coli DRC41 (acrAB sulA), higher = more signal, called active from +8 up or from −8 down
[12] = small-molecule binders of probe aLefty1, primary screen, biochemical, small-molecule microarray, 635/667 nm fluorescence (AID 1153); conditions: higher = more signal;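 also: score merges spot fluorescence with signal-to-noise ratio from the scanned slide images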
[13] = PSAC antagonists in infected red cells, primary screen, cell-based, P. falciparum Indochina, OD700, 1 h (AID 1154); conditions: P. falciparum Indochina infected RBC osmotic lysis, higher = more signal, called active from +8 up or from −8 down
[14] = PSAC antagonists in infected red cells, primary screen, cell-based, P. falciparum Indochina, OD700, 2 h (AID 1155);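 also: lysis reports solute entry through the parasite surface anion channel PSAC; channel blockers reduce lysis of infected cells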; conditions: P. falciparum Indochina infected erythrocytes, osmotic lysis OD700; higher = more signal, called active from +8 up or from −8 down
[15] = osmotic lysis modulators in infected erythrocytes, primary screen, PSAC antagonist project, cell-based, P. falciparum Indochina, OD700, 3 h (AID 1156); conditions: higher = more signal, called active from +8 up or from −8 down
[16] = PSAC antagonists in infected red cells, primary screen, cell-based, P. falciparum Indochina, OD700, 18 h (AID 1157); conditions: P. falciparum Indochina infected erythrocytes, osmotic lysis OD700, 18 h; higher = more signal, called active from +8 up or from −8 down
[17] = modulators of S6 phosphorylation in cells, primary screen, cell-based, A549, cytoblot, luminescence, serum-stimulated (AID 1158); conditions: A549 phospho-S6 cytoblot, 5 h, higher = more signal;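 also: serum-stimulated A549 lung adenocarcinoma cells; signal is phosphorylated S6 detected by cytoblot immunostaining with HRP secondary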
[18] = molecular target: NADPH oxidase 2 (Homo sapiens) (UniProt P04839); assay: NOX2-dependent H2O2 signal modulators, primary screen, NOX inhibitor project, cell-based, HEK293-NOX2, PMA-stimulated, Amplex Red fluorescence (AID 1159); conditions: 45 min, higher = more signal, called active from +8 up or from −8 down; also: test concentration not given here
[19] = molecular target: NADPH oxidase 4 (Homo sapiens) (UniProt Q9NPH5); assay: NOX4-dependent H2O2 signal modulators, primary screen, NOX inhibitor project, cell-based, HEK293-NOX4, tetracycline-induced, Amplex Red fluorescence (AID 1160); conditions: 45 min, higher = more signal, called active from +8 up or from −8 down
[20] = molecular target: NADPH oxidase 5 (Homo sapiens) (UniProt Q96PH1); assay: NOX5-dependent H2O2 signal modulators, primary screen, NOX inhibitor project, cell-based, HEK293-NOX5, Amplex Red fluorescence (AID 1161); conditions: HEK293-NOX5, ionomycin, 45 min, higher = more signal
NADPH oxidase 5 (Homo sapiens), sequence (Q96PH1 whole entry, looked up): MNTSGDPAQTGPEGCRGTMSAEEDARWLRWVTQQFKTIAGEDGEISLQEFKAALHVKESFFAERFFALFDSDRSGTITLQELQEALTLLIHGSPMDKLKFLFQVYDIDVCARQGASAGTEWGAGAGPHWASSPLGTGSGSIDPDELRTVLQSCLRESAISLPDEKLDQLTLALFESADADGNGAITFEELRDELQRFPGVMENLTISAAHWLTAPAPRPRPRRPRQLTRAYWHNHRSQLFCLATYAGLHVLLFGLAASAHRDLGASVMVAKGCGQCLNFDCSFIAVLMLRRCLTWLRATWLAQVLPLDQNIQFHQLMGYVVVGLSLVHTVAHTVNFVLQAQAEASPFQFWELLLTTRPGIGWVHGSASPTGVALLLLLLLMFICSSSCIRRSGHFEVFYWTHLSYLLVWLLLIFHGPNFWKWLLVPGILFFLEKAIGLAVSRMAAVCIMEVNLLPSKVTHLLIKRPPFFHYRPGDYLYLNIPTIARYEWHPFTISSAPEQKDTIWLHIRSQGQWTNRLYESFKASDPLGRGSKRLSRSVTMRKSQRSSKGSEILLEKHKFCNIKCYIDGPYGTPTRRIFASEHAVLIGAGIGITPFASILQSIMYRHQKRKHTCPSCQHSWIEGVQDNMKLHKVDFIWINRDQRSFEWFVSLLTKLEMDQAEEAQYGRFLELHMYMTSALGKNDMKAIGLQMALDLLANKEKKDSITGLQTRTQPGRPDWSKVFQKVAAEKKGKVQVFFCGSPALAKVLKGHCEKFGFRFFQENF

NADPH oxidase 4 (Homo sapiens), sequence (Q9NPH5 whole entry, looked up): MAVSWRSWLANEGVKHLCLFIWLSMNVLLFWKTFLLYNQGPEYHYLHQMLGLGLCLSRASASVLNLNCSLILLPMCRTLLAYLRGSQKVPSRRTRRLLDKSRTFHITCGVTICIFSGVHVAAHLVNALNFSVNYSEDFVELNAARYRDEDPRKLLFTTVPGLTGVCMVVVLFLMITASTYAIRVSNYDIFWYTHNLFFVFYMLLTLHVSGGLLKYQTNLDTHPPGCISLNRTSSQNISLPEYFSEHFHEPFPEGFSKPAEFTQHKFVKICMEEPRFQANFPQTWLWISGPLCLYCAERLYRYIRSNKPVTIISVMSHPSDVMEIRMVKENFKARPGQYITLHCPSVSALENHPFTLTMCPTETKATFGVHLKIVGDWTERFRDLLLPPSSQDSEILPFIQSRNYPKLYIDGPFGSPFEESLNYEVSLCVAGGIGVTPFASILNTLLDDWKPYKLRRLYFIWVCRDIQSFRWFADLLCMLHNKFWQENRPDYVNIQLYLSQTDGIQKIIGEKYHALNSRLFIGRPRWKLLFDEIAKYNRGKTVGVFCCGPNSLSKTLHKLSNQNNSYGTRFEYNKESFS
Streptavidin (Streptomyces avidinii), sequence (P22629 whole entry, looked up): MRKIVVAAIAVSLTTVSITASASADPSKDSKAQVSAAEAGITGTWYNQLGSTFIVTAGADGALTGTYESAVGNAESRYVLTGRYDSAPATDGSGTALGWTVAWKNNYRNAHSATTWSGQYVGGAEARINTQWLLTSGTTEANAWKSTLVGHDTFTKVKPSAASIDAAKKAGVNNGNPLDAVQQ
Torsin-1A (Homo sapiens), sequence (O14656 whole entry, looked up): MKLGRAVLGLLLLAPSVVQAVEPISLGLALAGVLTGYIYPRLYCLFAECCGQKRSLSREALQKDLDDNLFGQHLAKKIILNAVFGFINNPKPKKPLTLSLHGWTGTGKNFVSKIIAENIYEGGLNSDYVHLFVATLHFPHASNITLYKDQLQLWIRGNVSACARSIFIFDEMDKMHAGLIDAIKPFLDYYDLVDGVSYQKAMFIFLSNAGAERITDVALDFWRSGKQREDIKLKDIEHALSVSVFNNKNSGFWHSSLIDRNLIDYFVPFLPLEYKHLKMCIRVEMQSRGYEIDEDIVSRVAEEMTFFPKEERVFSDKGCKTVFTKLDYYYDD
NADPH oxidase 2 (Homo sapiens), sequence (P04839 whole entry, looked up): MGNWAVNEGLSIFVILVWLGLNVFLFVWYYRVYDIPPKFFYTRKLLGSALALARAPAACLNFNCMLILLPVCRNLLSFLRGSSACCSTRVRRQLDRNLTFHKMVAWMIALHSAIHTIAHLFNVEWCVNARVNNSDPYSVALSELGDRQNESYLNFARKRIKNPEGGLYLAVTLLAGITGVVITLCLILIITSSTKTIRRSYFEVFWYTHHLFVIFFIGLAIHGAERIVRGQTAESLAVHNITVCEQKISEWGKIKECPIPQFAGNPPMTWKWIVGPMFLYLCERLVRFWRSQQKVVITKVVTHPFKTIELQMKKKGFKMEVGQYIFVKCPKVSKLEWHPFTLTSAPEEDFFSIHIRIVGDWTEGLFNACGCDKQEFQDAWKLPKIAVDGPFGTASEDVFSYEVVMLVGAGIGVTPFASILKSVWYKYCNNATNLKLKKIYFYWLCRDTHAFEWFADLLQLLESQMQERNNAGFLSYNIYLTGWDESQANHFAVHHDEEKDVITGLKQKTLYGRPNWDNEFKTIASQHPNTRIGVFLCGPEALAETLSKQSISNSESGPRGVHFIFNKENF

SMILES: CCc1cc2c(nc1CC)CCN(CCC(C)=NOC[C@@H](C)[C@H](OCc1ccccc1)C(C)C)C2
- composite z-score [1]: -0.608
- z-score [2]: -1.09 (inactive)
- z-score [3]: 0.241 (inactive)
- z-score [4]: 0.387 (inactive)
- z-score [5]: 0.113 (inactive)
- composite z-score [6]: -1.39
- composite z-score [7]: -0.302
- composite z-score (Torsin-1A (Homo sapiens) [8]): -0.94
- composite z-score (Torsin-1A (Homo sapiens) [9]): -1.22
- composite z-score [10]: -0.267
- z-score [11]: -0.64 (inactive)
- composite z-score [12]: -1.28
- z-score [13]: 1.29 (inactive)
- z-score [14]: -2.02 (inactive)
- z-score [15]: 0.513 (inactive)
- z-score [16]: -2.16 (inactive)
- z-score [17]: 1.35
- z-score [18]: -2.3 (inactive)
- z-score [19]: -0.642 (inactive)
- z-score [20]: -4.09

SMILES: CC(C)=CCCC(C)=CCON=C1C[C@@H](O)[C@@H](O)[C@@H]2[C@@H]3C(=O)N(Cc4ccc5c(c4)OCO5)C(=O)[C@@H]3CC[C@H]12
- composite z-score [1]: 0.352
- z-score [2]: -1.61 (inactive)
- z-score [3]: 0.802 (inactive)
- z-score [4]: -0.295 (inactive)
- z-score [5]: 0.489 (inactive)
- composite z-score [6]: 0.133
- composite z-score [7]: -0.0332
- composite z-score (Torsin-1A (Homo sapiens) [8]): 0.46
- composite z-score (Torsin-1A (Homo sapiens) [9]): 0.724
- composite z-score [10]: 0.728
- z-score [11]: -0.171 (inactive)
- composite z-score [12]: -0.202
- z-score [13]: 11.1 (active)
- z-score [14]: 1.73 (inactive)
- z-score [15]: 1.64 (inactive)
- z-score [16]: 0.844 (inactive)
- z-score [17]: -0.429
- z-score [18]: -0.344 (inactive)
- z-score [19]: -2.35 (inactive)
- z-score [20]: -4.13

SMILES: COC(=O)[C@H](C)NC(=O)CCC1CC(OC(=O)NCc2cccc3ccccc23)CC2(CCCC(COC(=O)NCc3ccccc3)O2)O1 (stereo not given in full)
- composite z-score [1]: 0.276
- z-score [2]: -1.12 (inactive)
- z-score [3]: -1.33 (inactive)
- z-score [4]: -0.437 (inactive)
- z-score [5]: 0.0493 (inactive)
- composite z-score [6]: 0.777
- composite z-score [7]: 0.0901
- composite z-score (Torsin-1A (Homo sapiens) [8]): 0.283
- composite z-score (Torsin-1A (Homo sapiens) [9]): 0.542
- composite z-score [10]: 1.07
- z-score [11]: -0.249 (inactive)
- composite z-score [12]: 0.378
- z-score [13]: 0.385 (inactive)
- z-score [14]: -0.254 (inactive)
- z-score [15]: 0.0409 (inactive)
- z-score [16]: 0.0533 (inactive)
- z-score [17]: 0.362
- z-score [18]: 1.42 (inactive)
- z-score [19]: 0.73 (inactive)
- z-score [20]: 1.06

SMILES: Cc1ccc(C(C)C)n1C(=O)OC(C)(C)C
- composite z-score [1]: 0.211
- z-score [2]: -0.841 (inactive)
- z-score [3]: -1.5 (inactive)
- z-score [4]: -0.708 (inactive)
- z-score [5]: 0.686 (inactive)
- composite z-score [6]: 0.963
- composite z-score [7]: -0.176
- composite z-score (Torsin-1A (Homo sapiens) [8]): 0.356
- composite z-score (Torsin-1A (Homo sapiens) [9]): 0.196
- composite z-score [10]: 0.675
- z-score [11]: -0.241 (inactive)
- composite z-score [12]: -0.0934
- z-score [13]: -0.446 (inactive)
- z-score [14]: -1.44 (inactive)
- z-score [15]: -0.165 (inactive)
- z-score [16]: -1.53 (inactive)
- z-score [17]: 1.04
- z-score [18]: -0.137 (inactive)
- z-score [19]: 0.209 (inactive)
- z-score [20]: 0.674

SMILES: CC(=O)OC[C@H]1O[C@H](CC=NOC[C@@H](O)[C@H]2O[C@@H]3OC(C)(C)O[C@@H]3[C@H]2O)C=C[C@@H]1OC(C)=O
- composite z-score [1]: 0.0795
- z-score [2]: 0.165 (inactive)
- z-score [3]: -0.0289 (inactive)
- z-score [4]: -1.3 (inactive)
- z-score [5]: -0.521 (inactive)
- composite z-score [6]: 0.168
- composite z-score [7]: -0.152
- composite z-score (Torsin-1A (Homo sapiens) [8]): -0.197
- composite z-score (Torsin-1A (Homo sapiens) [9]): 0.071
- composite z-score [10]: -0.0919
- z-score [11]: -1.11 (inactive)
- composite z-score [12]: 0.145
- z-score [13]: 0.466 (inactive)
- z-score [14]: 0.274 (inactive)
- z-score [15]: 0.0662 (inactive)
- z-score [16]: 0.466 (inactive)
- z-score [17]: -0.549
- z-score [18]: -0.462 (inactive)
- z-score [19]: 0.136 (inactive)
- z-score [20]: -0.515

SMILES: COc1ccc(OC[C@@H](CO)OC)cc1
- composite z-score [1]: 0.131
- z-score [2]: 0.314 (inactive)
- z-score [3]: 0.86 (inactive)
- z-score [4]: 0.562 (inactive)
- z-score [5]: 0.17 (inactive)
- composite z-score [6]: 0.495
- composite z-score [7]: -0.0962
- composite z-score (Torsin-1A (Homo sapiens) [8]): 0.373
- composite z-score (Torsin-1A (Homo sapiens) [9]): 0.304
- composite z-score [10]: 0.577
- z-score [11]: 0.261 (inactive)
- composite z-score [12]: -0.145
- z-score [13]: -0.578 (inactive)
- z-score [14]: -0.348 (inactive)
- z-score [15]: -0.566 (inactive)
- z-score [16]: -0.389 (inactive)
- z-score [17]: -0.51
- z-score [18]: 0.712 (inactive)
- z-score [19]: 0.422 (inactive)
- z-score [20]: 0.133

SMILES: CCOC(=O)[C@H](Cc1ccccc1)NC(=O)CCC1CC(OC(=O)NCc2cccc3ccccc23)CC2(CCCC(COC(=O)NCCc3ccc(Cl)cc3)O2)O1 (stereo not given in full)
- composite z-score [1]: 0.0449
- z-score [2]: -2.69 (inactive)
- z-score [3]: -1.39 (inactive)
- z-score [4]: 0.563 (inactive)
- z-score [5]: 0.0305 (inactive)
- composite z-score [6]: 0.998
- composite z-score [7]: -0.223
- composite z-score (Torsin-1A (Homo sapiens) [8]): -0.162
- composite z-score (Torsin-1A (Homo sapiens) [9]): 0.244
- composite z-score [10]: 0.932
- z-score [11]: -1.37 (inactive)
- composite z-score [12]: 0.539
- z-score [13]: 7.28 (inactive)
- z-score [14]: 0.618 (inactive)
- z-score [15]: -0.552 (inactive)
- z-score [16]: -0.687 (inactive)
- z-score [17]: 0.335
- z-score [18]: 0.694 (inactive)
- z-score [19]: 0.92 (inactive)
- z-score [20]: 0.986

SMILES: COc1ccc(COC(=O)NN=C2C[C@@H](O)[C@@H](O)[C@@H]3[C@@H]4C(=O)N([C@@H](C)c5ccccc5)C(=O)[C@@H]4CC[C@@H]23)cc1
- composite z-score [1]: 0.251
- z-score [2]: 1 (inactive)
- z-score [3]: -0.253 (inactive)
- z-score [4]: -0.113 (inactive)
- z-score [5]: 0.0521 (inactive)
- composite z-score [6]: 0.409
- composite z-score [7]: 0.0111
- composite z-score (Torsin-1A (Homo sapiens) [8]): 0.699
- composite z-score (Torsin-1A (Homo sapiens) [9]): 0.388
- composite z-score [10]: -0.0113
- z-score [11]: 0.774 (inactive)
- composite z-score [12]: -0.102
- z-score [13]: 0.823 (inactive)
- z-score [14]: -0.119 (inactive)
- z-score [15]: -0.667 (inactive)
- z-score [16]: -0.0631 (inactive)
- z-score [17]: -0.339
- z-score [18]: -0.247 (inactive)
- z-score [19]: 1.01 (inactive)
- z-score [20]: -0.0473

SMILES: CCOC(=O)[C@H](Cc1ccccc1)NC(=O)CCC1CC(OC(=O)NCCc2ccc(F)cc2)CC2(CCCC(COC(=O)NCc3cccc(C(F)(F)F)c3)O2)O1 (stereo not given in full)
- composite z-score [1]: 0.011
- z-score [2]: -2.08 (inactive)
- z-score [3]: 0.885 (inactive)
- z-score [4]: -0.162 (inactive)
- z-score [5]: -0.605 (inactive)
- composite z-score [6]: 0.899
- composite z-score [7]: -0.101
- composite z-score (Torsin-1A (Homo sapiens) [8]): 0.386
- composite z-score (Torsin-1A (Homo sapiens) [9]): 0.376
- composite z-score [10]: 1.48
- z-score [11]: 0.048 (inactive)
- composite z-score [12]: 0.0834
- z-score [13]: -1.14 (inactive)
- z-score [14]: 0.277 (inactive)
- z-score [15]: -0.017 (inactive)
- z-score [16]: 0.344 (inactive)
- z-score [17]: -0.354
- z-score [18]: 0.575 (inactive)
- z-score [19]: 0.488 (inactive)
- z-score [20]: 0.837
